From the supplement of paper PMC6555819

Experiments:
Assay in all cases: PBM binding z-score (relative to random genomic background probes); higher = stronger binding; sequences stand for … in GC…GCGATTGACAGCGTAGAATGAAGG
[1] = test system: FXR:RXRa (NR concentration 270 nM, RXRa partner concentration 90 nM)
Summary of the method: (§1)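 On custom Agilent 4×180K arrays, double-stranded probes with 34-nt variable regions carried direct-repeat seeds, single-nucleotide variants, half-site ablations or random human genomic background. Ligand-free nuclear receptor dimers were applied for 1 h, and binding was read with antibodies against each partner (one per run). Binding z-scores come from regression-normalized fluorescence, with the random background probes as reference.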

[2] = test system: LXRa:RXRa (NR concentration 270 nM, RXRa partner concentration 90 nM)
Summary of the method: as §1

[3] = test system: LXRa homodimer (NR concentration 270 nM)
Summary of the method: as §1

[4] = test system: LXRb:RXRa (NR concentration 270 nM, RXRa partner concentration 90 nM)
Summary of the method: as §1

[5] = test system: LXRb homodimer (NR concentration 270 nM)
Summary of the method: as §1

[6] = test system: PPARa:RXRa (NR concentration 270 nM, RXRa partner concentration 90 nM)
Summary of the method: as §1

[7] = test system: PPARg:RXRa (NR concentration 180 nM, RXRa partner concentration 90 nM)
Summary of the method: as §1

[8] = test system: PPARg:RXRa 270nM:90nM, anti-RXR (NR concentration 270 nM, RXRa partner concentration 90 nM)
Summary of the method: as §1

[9] = test system: PPARg:RXRa 30nM:10nM, anti-RXR (NR concentration 30 nM, RXRa partner concentration 10 nM)
Summary of the method: as §1

[10] = test system: PPARg:RXRa 90nM:30nM, anti-RXR (NR concentration 90 nM, RXRa partner concentration 30 nM)
Summary of the method: as §1

Sequence	PBM binding z-score [1]	PBM binding z-score [2]	PBM binding z-score [3]	PBM binding z-score [4]	PBM binding z-score [5]	PBM binding z-score [6]	PBM binding z-score [7]	PBM binding z-score [8]	PBM binding z-score [9]	PBM binding z-score [10]
AGAACGAGGGCAGTGAGTTGATAGCACGGGTGGC	-0.476	-0.6	-0.882	-0.705	-0.698	0.144	0.647	-0.0577	-0.624	-0.408
TCTCGGAGGACACGAAAGGCCAGAGCTCGACATC	0.554	-0.137	-0.548	-0.341	-1.2	0.0543	0.264	0.908	1.86	1.56
TAGCCTAGCTCAGATCGGGCCAGTATACGCTATA	-0.961	-1.35	-1.07	-1.25	-1.34	-1.21	-0.0455	-0.972	-0.749	-0.992
TAGCCGAGGTCAGATCGGGCCAGTATACGCTATA	5.46	4.26	0.00263	3.74	0.611	4.8	3.14	3.56	1.05	2.17
CGAACTAGGGCATGAGTTGATAGCAAATGCCGAT	-0.0776	-0.357	-0.246	-0.279	-0.828	2.34	4.14	4.13	2.03	3.43
CCGACTGGGGCAAAGGTTACCATCCTCAGTACGA	1.66	1.25	-0.21	1.79	-0.941	5.49	10.9	9.37	8.35	10.1
TCTAGTTGGTCACCGAGGTCACACACGACGGGTA	3.85	3.58	2.2	3.85	1.18	4.41	3.75	4	3.5	3.89
CAAACTAGGTCAGAGGTCAAAGTCGAGCCAACCA	7.41	6.65	5.53	6.17	2.6	7.53	13.4	11.1	11.7	12.8
CGTACAGGGTCAGCTAGGCCAGAGTAGGGACGGC	5.16	2.66	-0.281	1.94	-0.514	4.22	3.14	3.3	0.448	1.84
CCGACTGGGGCAAGGTAACCATAACGCACAGCCA	-0.249	-0.173	-0.437	-0.227	-0.817	0.552	1.47	1.14	-0.222	0.712
TAGCCTAGGTCATTGGGCCAGTATGGTACGCATC	4.05	3.25	0.37	2.07	0.231	3.63	3.54	3.7	0.478	2.47
TCGCCTAGGTCATTCAGGGGCCAGTATAGAAAGC	4.82	3.45	0.443	3.13	0.742	3.8	1.91	2.45	2.3	2.02
TCTAGTTGGACACGGAGGTCACACACGACGGGTA	2.81	2.85	2.1	2.85	0.421	3.68	2.46	3.05	3.26	2.88
ATCTCTAAGTAACCAAGTTCAGTGAATGCCGAAC	0.436	0.569	0.843	0.518	0.349	0.397	-0.15	0.228	0.371	0.352
CGGACGAGGGCATGAGTTGATAGCAAATGCCGAT	0.265	0.0809	-0.262	-0.154	-0.96	1.01	0.992	0.682	-0.202	0.196
CGTGCAAGGTCAGCAGGTCAGTGAAAGCGACGTG	6.34	4.37	0.442	3.25	-0.32	5.48	4.89	4.92	1.7	3.51
TTACTAAGGTGAAAGGTCGTTGATGCACGCCTTG	4.62	4.06	0.805	3.47	-0.065	5.91	9.26	8.57	8.09	9.29
CAAACTAGGTCACGAAAGGTCAAAGTAGAATGAC	7.59	8.11	8.28	7.19	2.72	6.77	10.6	8.55	6.87	8.89
ACTAGCAGGCCAAGTTTGGGTCATTCAAACAAAG	0.394	0.425	-0.172	0.818	-0.545	1.8	0.0288	0.215	-0.284	-0.177
CCTTACGCGTCACTGACAGGTTATAGCATTTGGA	0.188	0.449	0.568	0.697	0.644	0.558	0.31	0.128	0.0399	0.241
CAGCCTAGGTCAGCGCCAGTATAGGAGGAACGTT	1.62	1.05	-0.445	0.71	-0.863	1.92	0.956	1.24	-0.327	0.61
CCTCGGAGGACAGAAGGTCGGAGCTGTCCGCTTT	-0.221	-0.259	-0.611	-0.529	-0.931	-0.47	-0.973	-0.664	-1.51	-1.26
ATATGTAGGATAAGGGTCATTCAGGTTGGTTCGC	3.71	4.09	2.42	3.73	1.19	5.39	9.65	8.92	10.3	10
CGCCCAAGGTCATAGGAGGTCAGTGAAGACAGAT	7.29	7.31	4.78	6.09	0.731	5.8	5.24	5.41	2.05	4.11
CCTAGTTGGTCAGGAGGTCACACTCCGGATATGA	3.59	3.48	2.22	3.31	0.86	3.98	3.28	4.03	1.65	3.38

Sequence	PBM binding z-score [1]	PBM binding z-score [2]	PBM binding z-score [3]	PBM binding z-score [4]	PBM binding z-score [5]	PBM binding z-score [6]	PBM binding z-score [7]	PBM binding z-score [8]	PBM binding z-score [9]	PBM binding z-score [10]
GCTGCTAGGTCAATTGATGGTCAGCTAAAGCTCG	2.8	2.21	-0.0789	1.47	0.292	2.93	1.36	1.87	-0.0907	1.18
ATCGAAAGGTCGACGAGGTGAGCATACACCGTTT	4.55	3.16	0.0611	2.6	0.486	4.14	2.93	3.33	0.968	2.23
CTCGAAAGGTCGTGCTCAGGTGCGTATACCAAAC	4.69	3.72	0.109	2.86	-0.0235	4.57	1.84	3.16	0.473	2.05
AGAATGAGGTTACCAAAGATGAGGGAAACGCTTG	1.89	2.71	-0.269	1.35	-0.264	3.26	2.61	2.78	1.03	1.94
TCATATAGGCAAAGGTGAAAGTCGAACGATATGA	0.772	1.05	-0.253	1.07	-0.302	2.98	3.35	4.39	3.88	4.56
TCTTGTAAATCAACAGGAGGTTAAGAAAGATCGA	0.826	1.32	0.389	1.1	0.0438	1.36	0.285	2.05	3.57	2.79
CCTCGGAGGACAACAGGAGGTCAGACCTGCCAGA	0.836	2.12	2.37	1.52	-0.492	1.96	0.605	0.0936	-0.634	-0.359
TCATATAGGTCAACAGGTGAAAGTCCGTAAGTTA	6.45	5.39	1.85	4.2	1.2	5.91	8.36	7.51	5.85	7.17
AGAATGAGGTTATTAAGATCAGGCAATTGCGGTC	1.46	1.36	0.308	1.11	-0.00931	2.58	1.42	1.73	0.485	1.18
CATACAGGGCCAGCTAGGCCAGAGTAGGGACGGC	-0.56	-0.822	-0.918	-1.15	-0.413	-0.817	0.311	-0.829	-0.392	-1
GGAACGAGGGCATTCGAGGTGATAGCATGGCGAT	1.32	3.38	-0.432	0.556	-0.578	2	1.28	0.75	0.0745	0.494
CCTACTGGGCCACGAAATGTCATTGATTCAGTGA	-0.161	-0.0585	-0.34	-0.341	-0.393	0.653	1.58	1.24	-0.144	0.475
AATACAGGGTCACTAGGCCAGAGTAGGTACGAAT	6.37	5.07	0.678	3.95	0.879	6.03	8.23	6.72	3.56	5.66
CCTACTGGGCCATCAGGACATTGATATCAACGTT	0.247	-0.3	0.171	-0.621	-0.424	0.703	1.19	1.26	0.361	0.825
CCTTACGGGTCAACGTTATAGCACGGGTGGTACG	4.79	3.47	-0.0163	2.99	-0.125	4.99	4.45	4.48	1.52	3.43
ACTAGCAGGCTAAGGGTCACTCAAGATTAGTCCG	2.37	2.99	-0.0624	2.72	-0.651	4.35	6.55	6.82	6.03	7.57
CTACCAAGGTGAACGAGGTCGTTGATTACTATTC	1.79	1.81	0.142	2.09	-0.207	2.82	1.45	1.48	0.4	0.896
TCATATAGGTAATACAGGTGCAAGTCGGCATCTA	0.658	1.85	0.544	0.742	0.358	1.45	1.07	2.35	3.75	3.08
CCTGCTAGGTCATGGGCAGCTAATCTACAGTATG	4.12	2.55	-0.0623	1.29	-0.864	3.72	2.82	3.2	0.94	1.97
ACTAGCAGGCCAAGGGTCGCTCAAGATTAGTCCG	-0.247	0.0805	-0.567	0.0881	-0.965	2.36	4.99	6.2	3.7	5.95
TCTAGCAGGCGAGAGGGTCACTCAAGAGGTACGG	0.647	0.656	-0.616	1.05	-1.27	2.03	0.765	1.64	1.43	1.6
TGTCAAAGTTCAAATGTAACGTAAGTATCCACAC	7.51	6.72	5.84	4.79	3.48	5.53	8.25	7.12	5.15	6.93
GGAACGAGGGCAAGTTGCTAGCAGAGTTTGATGG	0.687	0.359	-0.44	0.0629	-0.392	1.48	0.841	1.04	-0.453	0.0808
CGAACGAGGGAATGAGTTGATAGCAAATGCCGAT	-0.82	-0.749	-0.474	-1.01	-0.729	-1.17	0.578	-0.457	-0.284	-0.51
